Data taken from PubChem BioAssay (EPA / NIEHS).
Inconclusive results are not listed. Active and inactive are the calls of the source. How the source made its calls, unless noted: active means hit-call score of the fitted dose curve at least 0.9, where 1 is the maximum; inactive means score below 0.9.

Tests used:
[1] = ACEA_ER_80hr: ACEA Biosciences xCELLigence Real-Time Cell Analysis on Estrogen Receptor Agonism for Proliferation (AID 2282667; active means hit-call score of the fitted dose curve at least 0.9, where 1 is the maximum); conditions: T47D proliferation, impedance (xCELLigence), 80 h
How it was run: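 T-47D cells monitored by electrical impedance (xCELLigence) with compound present throughout; 80 h timepoint, positive-direction fitting versus DMSO. Eight-point 1:4 dilutions from 100 uM final, duplicate plates.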

[2] = APR_HepG2_CellCycleArrest_24hr: Apredica 24-hour HepG2 Assay for Cell Cycle Arrest (AID 2282905); conditions: imaging, actives raise or lower the signal;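 further: cell cycle arrest scored as ratio of 2N to 4N nuclear DNA content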
How it was run: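 HepG2, 24 hr dosing, 10-pt 0.39–200 uM in duplicate, 0.5% DMSO. Fixed 3.7% formaldehyde, permeabilized 0.5% Triton X-100, Hoechst 33342 2 ug/mL. Imaged 20x; nuclear DNA content quantified; bidirectional fit vs DMSO.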

[3] = APR_HepG2_NuclearSize_24hr: Apredica 24-hour HepG2 Assay for Nuclear Size (AID 2282907); conditions: high-content imaging, actives raise or lower the signal
How it was run: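 HepG2, 24 hr dosing, 10-pt 0.39–200 uM, duplicates, 0.5% DMSO final; 3.7% formaldehyde fix, 0.5% Triton X-100; Hoechst 33342 nuclear stain; ArrayScan HCS, Cell Cycle analysis → nuclear size; bidirectional fit vs DMSO.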

[4] = APR_HepG2_CellLoss_24hr: Apredica 24-hour HepG2 Assay for Cell Loss (AID 2282908); conditions: high-content imaging;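 on AC50: fit in both directions so a hit may be cell loss or gain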
How it was run: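 10-pt dose, 0.39–200 uM, n=2/plate; DMSO 0.5% v/v final as negative control. Fix 3.7% formaldehyde 30 min RT, permeabilize 0.5% Triton X-100, stain Hoechst 33342 2 ug/mL, image 20x. Nuclear count, bidirectional fit vs DMSO.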

[5] = APR_HepG2_MicrotubuleCSK_24hr: Apredica 24-hour HepG2 Assay for Microtubule CSK Stabilty (AID 2282909); conditions: HepG2 microtubule cytoskeleton imaging, actives raise or lower the signal
How it was run: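 Human liver HepG2, 24 h dosing, 0.39–200 uM ×10 conc, dup, 0.5% DMSO. 3.7% formaldehyde fix, 0.5% Triton perm, anti-alpha-tubulin (1:200)/Cy5 secondary + Hoechst. HCS imaging, 6 fields/well; gain/loss fit vs DMSO.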

[6] = APR_HepG2_MitoticArrest_24hr: Apredica 24-hour HepG2 Assay for Mitotic Arrest (AID 2282910); conditions: high-content imaging, actives raise or lower the signal
How it was run: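 HepG2 cells, 24 h exposure at 0.39-200 uM (10 concentrations, duplicate, 0.5% DMSO). Fixed, stained for phospho-histone H3 with Hoechst; imaged by high-content microscopy, bidirectional fit versus DMSO.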

[7] = APR_HepG2_MitoMembPot_24hr: Apredica 24-hour HepG2 Assay for Mitochondrial Membrane Potential (AID 2282911); conditions: imaging, actives raise or lower the signal
How it was run: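 HepG2 cells exposed 24 h to 0.39–200 uM compounds in duplicate, 0.5% v/v DMSO final. MitoTracker Red CMXRos 250 nM loaded 30 min before formaldehyde fixation; high-content imaging at 20x, bidirectional fit versus DMSO.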

[8] = APR_HepG2_MitoMass_24hr: Apredica 24-hour HepG2 Assay for Mitochondrial Mass (AID 2282912); conditions: high-content imaging, actives raise or lower the signal
How it was run: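 Mitochondrial mass is read as MitoTracker Red fluorescence intensity from automated imaging, with bidirectional curve fitting relative to DMSO. HepG2 cells received compound (0.39–200 uM, 0.5% DMSO final) for 24 hr and were dye-loaded (250 nM, 30 min) before formaldehyde fixation.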

[9] = APR_HepG2_p53Act_24hr: Apredica 24-hour HepG2 Assay for p53 Activation (AID 2282913); conditions: high-content imaging, actives raise or lower the signal;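 further: p53 protein immunofluorescence averaged per cell in HepG2 with Hoechst nuclei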
How it was run: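 HepG2 cells exposed 24 h to compounds at 0.39–200 uM in duplicate, 0.5% v/v DMSO final; fixed, permeabilized, stained with anti-p53 antibody and Hoechst 33342; fluorescence imaging; bidirectional curve fit versus DMSO.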

[10] = APR_HepG2_CellCycleArrest_72hr: Apredica 72-hour HepG2 Assay for Cell Cycle Arrest (AID 2282914); conditions: high-content imaging, actives raise or lower the signal
How it was run: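 HepG2 cells exposed 72 h in duplicate to 0.39–200 uM compound, 0.5% DMSO final. Formaldehyde-fixed, Hoechst 33342-stained nuclei imaged at 20x, six fields per well; DNA content per valid cell quantified by cell-cycle image analysis, bidirectional fit versus DMSO.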

[11] = APR_HepG2_CellLoss_72hr: Apredica 72-hour HepG2 Assay for Cell Loss (AID 2282915); conditions: high-content imaging
How it was run: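 HepG2 cells exposed 72 h to compound at 0.39–200 uM (10 concentrations, duplicate) in 0.5% DMSO. Fixed with 3.7% formaldehyde and Hoechst 33342-stained. Imaged at 20x; nuclear count gives cell number, fitted bidirectionally versus DMSO.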

[12] = APR_HepG2_P-H2AX_72hr: Apredica 72-hour HepG2 Assay for H2AX Phosphorylation (AID 2282916); conditions: imaging, actives raise or lower the signal;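 further: phospho-histone H2A.x immunostain intensity per cell marking DNA damage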
How it was run: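 HepG2; cpd 0.39–200 uM ×10 conc, duplicates; 0.5% DMSO; 72 hr. Fix 3.7% formaldehyde 30 min RT, 0.5% Triton X-100 10 min. Anti-phospho-H2A.x 1:200 + Hoechst 2 ug/mL, 60 min RT; ArrayScan imaging.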

[13] = APR_HepG2_MitoMembPot_72hr: Apredica 72-hour HepG2 Assay for Mitochondrial Membrane Potential (AID 2282917); conditions: imaging, actives raise or lower the signal
How it was run: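 HepG2 cells dosed 72 hr with compound at 0.39–200 uM in duplicate, 0.5% v/v DMSO final. Mitochondria stained with 250 nM MitoTracker Red CMXRos for 30 min before formaldehyde fixation, imaged by high-content fluorescence; bidirectional fit versus DMSO.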

[14] = APR_HepG2_MitoticArrest_72hr: Apredica 72-hour HepG2 Assay for Mitotic Arrest (AID 2282918); conditions: high-content imaging, actives raise or lower the signal
How it was run: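 HepG2 cells treated 72 h at 0.39–200 uM, 0.5% DMSO final; formaldehyde-fixed, stained with Hoechst 33342 and phospho-histone H3 antibody, imaged by high-content fluorescence; bidirectional fit versus DMSO.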

[15] = APR_HepG2_MicrotubuleCSK_72hr: Apredica 72-hour HepG2 Assay for Microtubule CSK Stabilty (AID 2282919); conditions: HepG2 microtubule cytoskeleton, high-content imaging, actives raise or lower the signal
How it was run: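 HepG2 cells were exposed 72 hr to compound at 0.39–200 uM in duplicate (0.5% DMSO final), then fixed and permeabilized. Alpha-tubulin immunofluorescence was imaged by high-content microscopy, with bidirectional fitting against DMSO and taxol as positive control.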

[16] = APR_HepG2_P-H2AX_24hr: Apredica 24-hour HepG2 Assay for H2AX Phosphorylation (AID 2282920); conditions: high-content imaging, actives raise or lower the signal
How it was run: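 HepG2 cells dosed 24 h at 0.39–200 uM (10 points, duplicate, 0.5% DMSO final). Formaldehyde-fixed and permeabilized, then immunostained for phospho-H2A.x with Hoechst. Fluorescence quantified by high-content imaging, fitted bidirectionally versus DMSO.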

[17] = APR_HepG2_StressKinase_72hr: Apredica 72-hour HepG2 Assay for Stress Kinase (AID 2282921); conditions: HepG2 stress kinase (phospho-c-Jun) imaging, actives raise or lower the signal
How it was run: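 Dose 0.39–200 uM (10 pts, duplicate), 0.5% DMSO; 72 h; fix 3.7% formaldehyde 30 min RT; Triton permeabilize; anti-phospho-c-Jun/Cy3 + Hoechst 60 min RT; image 20x; fit gain/loss vs DMSO.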

[18] = APR_HepG2_StressKinase_24hr: Apredica 24-hour HepG2 Assay for Stress Kinase (AID 2282922); conditions: HepG2 stress kinase (phospho-c-Jun) imaging, actives raise or lower the signal
How it was run: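 HepG2 cells exposed 24 h to 0.39–200 uM compound in duplicate (0.5% v/v DMSO final). Cells fixed in 3.7% formaldehyde, permeabilized and immunostained for phospho-c-Jun; read by high-content fluorescence imaging, fitted bidirectionally against DMSO.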

[19] = APR_HepG2_p53Act_72hr: Apredica 72-hour HepG2 Assay for p53 Activation (AID 2282923); conditions: high-content imaging, actives raise or lower the signal;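 further: average cellular p53 protein immunofluorescence intensity in HepG2 cells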
How it was run: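 10-pt conc. 0.39–200 uM, duplicate, 0.5% DMSO; 72 hr exposure; 3.7% formaldehyde fix, 0.5% Triton perm; sheep anti-p53/Cy5 + Hoechst; ArrayScan 20x, 6 images/well; gain/loss fit vs DMSO.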

[20] = APR_HepG2_MitoMass_72hr: Apredica 72-hour HepG2 Assay for Mitochondrial Mass (AID 2282924); conditions: high-content imaging, actives raise or lower the signal;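 further: MitoTracker Red CMXRos stain intensity per cell imaged as mitochondrial mass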
How it was run: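 HepG2 cells dosed 72 hr at 0.39–200 uM (0.5% DMSO), in duplicate. MitoTracker Red CMXRos 250 nM loaded 30 min before formaldehyde fixation; high-content fluorescence imaging, bidirectional fit versus DMSO.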

Measured: AC50

CCc1ccc(CCOc2ccc(CC3SC(=O)NC3=O)cc2)nc1 (stereo not drawn)
active: [2] 30.6 µM | [4] 110 µM | [10] 94.4 µM | [11] 112 µM | [12] 103 µM | [14] 103 µM | [20] 57.6 µM
inactive: all other assays above

CCCOC(=O)c1ccc(O)cc1
active: [1] 2.7 µM
inactive: all other assays above

O=C(O)c1ccccc1C(c1ccc(O)cc1)c1ccc(O)cc1
active: [10] 100 µM | [11] 80.2 µM
not listed: [9] | [19]
inactive: all other assays above

CC(C)(C)c1cccc(C(C)(C)C)c1O
active: [4] 111 µM | [7] 110 µM | [8] 96.1 µM | [9] 100 µM | [10] 112 µM | [11] 113 µM | [13] 100 µM | [16] 57.3 µM
inactive: all other assays above

CCCCOCCO
inactive: all assays above
